Hit rate of the full screen: of about 94,000 compounds, about 390 (0.41%) were called active. The list comes from a sample in which actives are over-represented; it also holds similar structures and randomly drawn compounds. Unmarked numbers belong to inactive results.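 The calls were made as follows: active = cell count reduction more than 3 SD above the screen-wide mean (cut at about 70% in these data); inactive = the rest.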
Test: cytotoxicity in IL-1B stimulated HUVEC, primary screen, cytotoxicity control for IL-1B NFkB translocation project, imaging, Hoechst nuclear count, IL-1B stimulus (AID 845);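 also: normalized per plate to untreated control cells as the no-loss baseline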
Details: HUVEC cell count loss, at 2 µM, active compounds read high

Compared with Cc1cccc(CCNS(=O)(=O)c2ccc(S(=O)(=O)NC3CCCC3)cc2)c1, CNS(=O)(=O)c1cnccc1N1CCN(c2cccc(C)c2)CC1 is higher in cell count reduction: -6.4% for the first, -0.7% for the second.

First: COc1ccc(-c2cc(C(=O)NCc3ccco3)no2)cc1OC
Second: COc1ccc(F)cc1S(=O)(=O)Nc1ccc2c(c1)OCO2
The cell count reduction of the first is higher: 3% for the first, -1.3% for the second.

Compared with Cc1ccc(OCC(=O)N2CCN(C(=O)c3cccnc3)CC2)cc1, O=C(c1ccccc1-c1ccccc1)N1CCOCC1 is higher in cell count reduction: -38.8% for the first, -0.4% for the second.

Compared with CNC(=S)N1N=C(c2ccccc2)CC1c1ccc(Br)cc1 (stereo not given), CC(Sc1nncn1C)C(=O)Nc1ccccc1-c1ccccc1 (stereo not given) is higher in cell count reduction: -18.6% for the first, 35.5% for the second.

Compared with CC(C)CNS(=O)(=O)c1ccc(OCC(=O)Nc2ccc3c(c2)OCO3)c(Cl)c1, Cc1ccc(NC(=S)N/N=C2/CCCc3c(C)cc(C)cc32)cc1 is higher in cell count reduction: -38.8% for the first, -6.1% for the second.

First: O=C1c2ccccc2C(=O)c2c1cccc2N1CCN(CCO)CC1
Second: Cc1ccc(O/C=C2\OC(=O)c3ccccc32)cc1
The cell count reduction of the first is higher: -12.4% for the first, -34.7% for the second.

First: COc1cc(/C=N/O)cc(Br)c1OCc1cccc(Cl)c1
Second: CC(=O)c1cnn(-c2cc(Oc3ccc(F)cc3)ncn2)c1C
The cell count reduction of the first is lower: -29.3% for the first, -1.7% for the second.

Compared with N=c1oc2ccccc2cc1C(=O)N/N=C/c1ccccc1, COc1ccc(-c2cc(C(=O)n3cnc4ccccc43)c3ccccc3n2)cc1 is lower in cell count reduction: 23.4% for the first, -10% for the second.

Compared with CCc1c(O)nc(SCC(=O)Nc2ccccc2)n(C(C)CC)c1=O (stereo not given), Cn1c(=O)c2c(ncn2CC(COCc2ccccc2Cl)OCc2ccccc2Cl)n(C)c1=O (stereo not given) is higher in cell count reduction: -2.8% for the first, 8.7% for the second.

Going from COCC(C)NC(=O)c1ccc(-n2nc(C(F)(F)F)cc2-c2cccs2)cc1 (stereo not given) to O=C(Nc1cccn(Cc2c(Cl)cccc2Cl)c1=O)c1ccc(Cl)cc1, the cell count reduction rises from -9.2% to -1.3%.

Going from Cc1ccc(Nc2nnc(SCc3ccccc3)s2)cc1 to Cc1nnc(SCC(=O)NC2CCCC2)s1, the cell count reduction rises from 22.5% to 22.6%.

Work on CC/C(O)=N\S(=O)(=O)c1ccc(N=NN(C)C)cc1 yielded a cell count reduction of -5.3%.

In the case of COc1ccc(S(=O)(=O)Nc2ccc3c(c2)OCO3)cc1Cl, the cell count reduction is reported as 81.3% (active).
In the case of CC(C(=O)Nc1ccccc1-c1ccccc1)N1CCOCC1 (stereo not given), the cell count reduction is reported as 91.2% (active).
